# Test results reported in PubChem BioAssay AID743182 (Broad Institute, 2013).
# Calls of active or inactive are those of the source.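 How the source made its calls: active means cell killing with a fitted half-maximal concentration at most twice the top valid dose tested; inconclusive means flat curve with 30 to 70% signal loss, or poor fit; inactive means the rest.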
# Test: viability loss in HEK293 cells – cell-based, luminescence, dry powder, set 8, cytotoxicity control, dose response (AID 743182)
# Details: HEK293T viability, CellTiter-Glo ATP luminescence, 72 h; series mostly up to 26 µM; activity change, negative = cytotoxicity: at the top concentration
row,Compound,"activity change, negative = cytotoxicity"
1,CSc1ccc(/C=N/NC(=O)c2ccc3nc[nH]c3c2)cc1,-5.84% (inactive)
2,O=C(N/N=C/c1c[nH]c2ccccc12)c1cccs1,-12.9% [at 12 µM] (inactive)
3,O=C(N/N=C/c1c[nH]c2ccccc12)c1cccc(O)c1,-7.33% (inactive)
